Hits are enriched below; roughly 5.4% of the tested compounds scored in any of these assays.
MPTP inh: inhibitors of mitochondrial permeability transition pore. AID 602449. isolated mouse mitochondria, Ca2+ swelling absorbance, 30 min. 1.4% of 360,000 active. inhibition, % at 10 µM;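 active means inhibition of 50% or more, scaled per plate between neutral and stimulator controls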;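 further: 0% = DMSO wells given calcium and 100% = 1 mM EGTA wells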
Mdm2 MdmX PPI: human Mdm2/MdmX binding inhibition | O15151+Q00987 | SaOS-2 split-luciferase Mdm2/MdmX complementation, luminescence | inhibition, % at 8 µM | 3% of 330,000 active | AID 485346;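 active means inhibition of at least 50% at 8 µM in the primary screen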
Target sequence (O15151 whole entry, looked up): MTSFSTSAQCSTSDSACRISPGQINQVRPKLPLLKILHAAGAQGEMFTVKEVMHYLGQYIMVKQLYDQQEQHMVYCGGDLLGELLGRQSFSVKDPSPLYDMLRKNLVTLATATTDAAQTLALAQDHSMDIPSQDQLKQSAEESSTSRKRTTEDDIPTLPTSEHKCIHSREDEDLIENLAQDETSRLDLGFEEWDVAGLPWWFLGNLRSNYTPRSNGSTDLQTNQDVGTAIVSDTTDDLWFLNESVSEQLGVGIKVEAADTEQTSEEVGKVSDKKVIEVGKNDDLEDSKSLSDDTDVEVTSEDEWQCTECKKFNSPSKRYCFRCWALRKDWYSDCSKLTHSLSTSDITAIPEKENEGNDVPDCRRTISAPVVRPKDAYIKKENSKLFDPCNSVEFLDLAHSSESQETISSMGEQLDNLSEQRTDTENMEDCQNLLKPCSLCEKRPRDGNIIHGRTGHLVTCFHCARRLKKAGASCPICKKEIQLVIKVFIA
Target sequence (Q00987 whole entry, looked up): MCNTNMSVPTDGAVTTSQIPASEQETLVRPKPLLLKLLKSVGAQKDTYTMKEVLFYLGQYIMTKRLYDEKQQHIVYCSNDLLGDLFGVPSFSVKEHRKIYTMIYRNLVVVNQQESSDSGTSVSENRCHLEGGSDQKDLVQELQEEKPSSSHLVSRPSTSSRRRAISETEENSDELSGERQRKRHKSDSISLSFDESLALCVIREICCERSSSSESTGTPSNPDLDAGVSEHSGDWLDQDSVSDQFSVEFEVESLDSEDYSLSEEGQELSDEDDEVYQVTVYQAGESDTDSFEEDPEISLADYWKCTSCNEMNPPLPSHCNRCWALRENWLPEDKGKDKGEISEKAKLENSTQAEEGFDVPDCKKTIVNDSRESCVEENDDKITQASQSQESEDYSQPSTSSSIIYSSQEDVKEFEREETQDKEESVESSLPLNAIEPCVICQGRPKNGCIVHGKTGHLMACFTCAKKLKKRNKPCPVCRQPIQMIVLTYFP
Calb FLC: C. albicans growth modulation with fluconazole; C. albicans CaCi-2 (fluconazole-resistant clinical isolate) + fluconazole, Alamar Blue growth, 48 h; growth inhibition, % (concentration not given with the values); 0.57% of 300,000 active;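 active means growth inhibition above about 58% in most replicates, limit read from the data, passing the limit was not always enough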;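 further: all wells also contain fluconazole at 8 µg/ml as a sub-toxic cotreatment; 0% = median of DMSO wells and 100% = median of geldanamycin control wells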
Beta cell apopt: blocks beta cell apoptosis; INS-1E cytokine-induced death, ATP luminescence, 48 h; percent of positive-control rescue, neutral wells zero; protection from apoptosis, % (test concentration not listed); 0.8% of 300,000 active;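 active means Every replicate reaches about 75%, or at least half do and their mean reaches it too, limit read from the data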;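 further: 0% = cytokine-treated negative control wells and 100% = positive control rescue; higher means more ATP so stronger rescue from cytokine killing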
SKKanGAS inh: inhibitors of SKKanGAS S. pyogenes growth in kanamycin (SK-promoter or general growth effect); BacTiter-Glo, 6 h; inhibition, % at 7.5 µM; 1.3% of 300,000 active; AID 1662;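 active means mean replicate score, as percent of positive control median, at least 50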;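 further: strain carries kanamycin resistance gene driven by streptokinase promoter and grows in 40 µg/ml kanamycin; loss of luminescence reflects streptokinase promoter inhibition or plain growth inhibition; 0% = median of DMSO wells and 100% = positive control at its reference dose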
CSC inhib: blocks cancer stem cells; cancer stem cell-like cells viability, luminescence; inhibition, % at 7.5 µM; 1.1% of 300,000 active; AID 2717; in the data active means inhibition above about 75%; tested in HMLE shEcad cells
Mdm2-MdmX conf: human Mdm2/MdmX binding inhibition, confirmed | shares compounds with Mdm2 MdmX PPI | luminescent assay | inhibition, % at 8 µM | 55% of 10,000 active | AID 489028; in the data active means inhibition above about 40%
FLuc counter: full-length luciferase inhibition in Mdm2/MdmX counter-screen; shares compounds with Mdm2 MdmX PPI; AID 504607; inhibition, % at 8 µM; 77% of 6,200 active; SaOS-2 full-length luciferase counterscreen, luminescence;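 active means mean inhibition at 8 µM reaching about 37%, which flags the compound as non-specific, limit read from the data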;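 further: p53-null SaOS-2 cells with luciferase driven by a doxycycline-inducible promoter; compound on cells about two nights before reading with doxycycline added after day one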
* marks the source's active call; other numbers are inactive results; u = inconclusive; x = no result given.

SMILES	MPTP inh	Mdm2 MdmX PPI	Calb FLC	Beta cell apopt	SKKanGAS inh	CSC inhib	Mdm2-MdmX conf	FLuc counter
COc1cccc(CN2CCC(N(CCc3ccccc3)Cc3ccccc3)CC2)c1OC	4	61*	-19	113*	-4	77*	28	x
CCC(=O)N1CCN(c2ccccc2NC(=S)NC(=O)c2cccc([N+](=O)[O-])c2)CC1	2	-3	4	5	3	-12	x	x
Cc1ccc(/C=C(\NC(=O)c2ccccc2)C(=O)NCCN2CCOCC2)o1	-1	20	-4	-2	-5	x	x	x
COc1ccccc1N1CCN(C(=O)c2sc3nc(C)nc(N4CCN(c5ccccn5)CC4)c3c2C)CC1	1	76*	2	-3	27	14	71*	38*
Cc1ccc(NC(=O)NNC(=O)c2cc3ccccc3cc2O)cc1	0	-5	u	0	0	9	x	x
CC1=NOC(=O)/C1=C\c1ccc(-c2cc(Cl)ccc2Cl)o1	-5	100*	-9	101*	8	87*	16	x
CC(C)=CCC/C(C)=C/CCC(C)NCCN1CCNCC1 (stereo unspecified)	x	27	-10	7	-9	53	x	x
O=C(N/N=C\c1c(O)ccc2ccccc12)c1ccc(Cn2cccn2)o1	2	75*	20	79*	108*	30	74*	25
CO[C@H]1CN(C)C(=O)c2cc(NS(=O)(=O)c3ccccc3)ccc2OC[C@@H](C)N(Cc2ccccn2)C[C@@H]1C	0	x	x	x	x	x	x	x
COc1cc2c(cc1OC)CN(c1nc(CN3CCCCC3)nc3sc4c(c13)CCCC4)CC2	21	53*	14	32	6	21	44*	62*
COc1ccc(Cn2c(SCc3cc(C)ccc3C)nc3cc(OC)c(OC)cc3c2=N)cc1	26	84*	-7	105*	109*	142*	100*	51*
O=[N+]([O-])c1ccc(Nc2ccc(Cl)cc2)nc1	0	-12	-38	x	-12	-5	x	x
Cc1ccccc1CS(=O)(=O)c1nnc([C@H](Cc2ccccc2)NC(=O)OC(C)(C)C)o1	-2	100*	-8	93*	17	99*	53*	1
N/C(=N\OC(=O)CCCc1ccccc1)c1cccnc1	-1	-25	-7	-3	-14	6	x	x
O=[N+]([O-])c1cccc2c(N3CCCC3)ccnc12	12	52*	11	112*	-10	-4	26	x
Cc1ccccc1NC(=O)Cc1nnc(NC(=O)Nc2ccccc2F)s1	2	77*	3	1	-13	15	10	x
C=CCC[C@H](Cc1ccc(F)cc1)C(=O)OC[C@H](Cc1c[nH]c2ccccc12)NC(=O)[C@H](CC=C)CC(=O)N(CCO)Cc1ccccc1	-1	90*	x	12	x	x	26	x
COc1ccc(-n2ncc3c(N4CCN(Cc5ccccc5)CC4)ncnc32)cc1	1	85*	56	5	1	37	64*	77*
COCC(C)n1c(C)cc(C(=O)COC(=O)CCc2nc3ccccc3c(=O)[nH]2)c1C (stereo unspecified)	-1	-23	-2	-3	-1	-9	x	x
COc1ccc(-c2csc3nc(-c4ccccc4OC)oc(=O)c23)cc1	2	59*	x	9	x	64	24	x
O=C(CCl)Nc1ccccc1Sc1ccc(Cl)cc1	6	79*	-2	-16	8	42	71*	55*
COc1ccccc1CN1CCC(CNS(=O)(=O)c2cc(-c3cc(C)no3)ccc2C)CC1	4	56*	19	-10	3	24	44*	75*
Cc1ccc(C)c(NC(=S)NC(NC(=O)Cc2cccc3ccccc23)C(Cl)(Cl)Cl)c1 (stereo unspecified)	20	99*	-4	76*	28	u	99*	2
Cc1sc2ncnc(N3CCC(C(=O)Nc4ccc(S(N)(=O)=O)cc4)CC3)c2c1C	-2	61*	x	-8	x	x	43*	72*
C=CCNC(=O)C1CC(=O)N(c2ccc(OCC(=O)Nc3ccc(Cl)c(C(F)(F)F)c3)cc2)C1 (stereo unspecified)	1	78*	-25	x	1	-8	12	x
SMILES	MPTP inh	Mdm2 MdmX PPI	Calb FLC	Beta cell apopt	SKKanGAS inh	CSC inhib	Mdm2-MdmX conf	FLuc counter
CCc1nnc(NC(=O)C2CCN(c3ncnc4sc(C)c(C)c34)CC2)s1	2	53*	x	-11	x	-3	53*	81*
CCOc1cccc2sc(N(CCN(C)C)C(=O)CCS(=O)(=O)c3ccccc3)nc12	0	-26	15	-3	1	-7	x	x
CCOC(=O)C1CCN(C(=O)COC(=O)c2nc3nc(C)cc(C)n3n2)CC1	0	-3	15	-7	0	-12	x	x
COc1cc(NS(=O)(=O)c2ccc(NC(=S)NC(=O)c3ccc(F)c(F)c3)cc2)nc(OC)n1	-1	5	1	2	20	-1	x	x
CCC(CC)C(=O)Nc1cc([N+](=O)[O-])ccc1F	2	11	-14	-10	1	-9	x	x
Cc1nc(SCc2nc3ccccc3[nH]2)c2oc3ccccc3c2n1	0	35	28	5	20	3	x	x
CN(C)CCCOc1ccc(-c2cc3nc(NCc4cccnc4)n(C)c(=O)c3s2)cn1	0	x	x	x	x	x	x	x
Cc1ccc(-c2nn(-c3ccccc3)cc2CO)cc1	0	-64	0	-5	-6	9	x	x
O=C(NNC(=O)c1ccncc1)Nc1ccccc1	-1	1	-2	-7	2	-8	x	x
Cc1cccc(OCCCC(=O)NNC(=O)c2ccccn2)c1	-2	64*	x	6	x	x	52*	41*
COc1ccccc1C1=CC(=O)C[C@H](c2ccc3c(c2)OCO3)C1	0	49	x	2	x	56	x	x
Cc1ccc(C)c(OCCCNCc2ccccc2)c1	4	18	-1	x	2	2	x	x
CCOc1cc(/C=C(\C#N)c2nc3ccccc3[nH]2)ccc1OC(C)C(=O)O (stereo unspecified)	1	16	-2	-7	5	-11	x	x
O=C(NNC(=O)c1cc(Br)ccc1O)c1csc(N2CCOCC2)n1	1	64*	x	10	x	x	44*	59*
O=C(NCc1ccccc1)C1=C[C@@H](c2ccc3c(c2)OCO3)C[C@@H](OCCCCO)O1	-1	-12	-2	1	5	3	x	x
N#Cc1c(-c2ccccc2)c(-c2ccccc2)nn(CC(=O)NNC(=O)Nc2ccc(Cl)c(Cl)c2)c1=O	5	63*	42	7	62*	105*	47*	36
O=c1[nH]c(=O)n(CCc2ccc(F)cc2)c(O)c1C=NCc1ccc2c(c1)OCO2	0	80*	-4	-3	-7	x	6	x
Cc1sc2ncnc(N3CCC(C(=O)N(C)CC(=O)Nc4cccc(F)c4)CC3)c2c1C	2	x	x	x	x	x	x	x
CC(=O)OCCNc1cc(N2CCN(C)CC2)c2noc3c2c1C(=O)c1ccccc1-3	5	x	x	x	x	x	x	x

Screens from PubChem.
